Source: article PMC11995724, “Antibiotic target discovery by integrated phenotypic and activity-based profiling of electrophilic fragments” (Cell chemical biology, 2025)
About 110 (3.4%) of roughly 3,200 compounds showed an effect of 50% or more. This excerpt belongs to a sample that is enriched for strong results.

tested on: T1, V. cholerae SAD30; set-up: species or system S. aureus MSSA476 (TSB) or V. cholerae SAD30 (LB); 384-well bacterial growth screen at 25 uM, OD600 relative to DMSO control; conditions: relative growth, OD600, LB; 25 µM; inhibitor
T1 construct: SAD30

SMILES	% of control remaining [%]
CS(=O)(=O)NCCc1ccc(C(=O)CCl)cc1 [10-D06, N-{2-[4-(2-chloroacetyl)phenyl]ethyl}methanesulfonamide]	99.5909
CN(c1ccc(C(=O)CCl)cc1)S(C)(=O)=O [10-F19, N-[4-(2-chloroacetyl)phenyl]-N-methylmethanesulfonamide]	14.0269
Cc1cc(C(=O)CCl)c(C)n1CCc1ccccc1 [10-B18, 2-chloro-1-[2,5-dimethyl-1-(2-phenylethyl)-1H-pyrrol-3-yl]ethan-1-one]	95.3828
C=CC(=O)N1CCC(C(=O)Nc2ccc3c(c2)CCN3C(N)=O)CC1 [3-E16, 5-[1-(prop-2-enoyl)piperidine-4-amido]-2,3-dihydro-1H-indole-1-carboxamide]	90.5017
CC(NC(=O)C(C#N)=Cc1ccco1)c1cccc(-n2cccn2)c1 (stereo not drawn) [9-J04, 2-cyano-3-(furan-2-yl)-N-{1-[3-(1H-pyrazol-1-yl)phenyl]ethyl}prop-2-enamide]	81.5092
CC(Cl)C(=O)Nc1ccc(Cc2nnc3ncccn23)cc1 (stereo not shown) [7-O22, 2-chloro-N-[4-({[1,2,4]triazolo[4,3-a]pyrimidin-3-yl}methyl)phenyl]propanamide]	91.0623
Cc1ccc(N2C(=O)C=CC2=O)c([N+](=O)[O-])c1 [10-N13, 1-(4-methyl-2-nitrophenyl)-2,5-dihydro-1H-pyrrole-2,5-dione]	27.1186
CN(C)S(=O)(=O)c1cccc(NC(=O)CCl)c1 [4-J08, 2-chloro-N-[3-(dimethylsulfamoyl)phenyl]acetamide]	94.3714
CC(Cl)C(=O)NCCc1nc2cc(F)ccc2s1 (stereo not shown) [7-P11, 2-chloro-N-[2-(5-fluoro-1,3-benzothiazol-2-yl)ethyl]propanamide]	81.4142
Cc1cc(NC(=O)CN(C)C(=O)C(C)Cl)no1 (stereo not shown) [7-M19, 2-chloro-N-methyl-N-{[(5-methyl-1,2-oxazol-3-yl)carbamoyl]methyl}propanamide]	81.8107
Cc1ccc(C=C(C#N)C(=O)NCc2ccco2)o1 [8-P19, 2-cyano-N-[(furan-2-yl)methyl]-3-(5-methylfuran-2-yl)prop-2-enamide]	80.6934
C=CC(=O)NCc1csc(C(C)(C)C)n1 [2-C09, N-[(2-tert-butyl-1,3-thiazol-4-yl)methyl]prop-2-enamide]	91.5854
C[C@H](NC(=O)CCl)C(=O)N1CCCCC1 [7-L14, 2-chloro-N-[(2S)-1-oxo-1-(piperidin-1-yl)propan-2-yl]acetamide]	80.489
N#CC(=Cc1cccc(Cl)c1Cl)C(=O)NCCc1ccccc1 [8-J06, 2-cyano-3-(2,3-dichlorophenyl)-N-(2-phenylethyl)prop-2-enamide]	78.9259
Cc1noc(C)c1C(=O)CCl [10-K13, 2-chloro-1-(3,5-dimethyl-1,2-oxazol-4-yl)ethan-1-one]	23.0664
CN1c2ccccc2C(NC(=O)CCl)CS1(=O)=O (stereo not drawn) [7-L04, 2-chloro-N-(1-methyl-2,2-dioxo-3,4-dihydro-1H-2lambda6,1-benzothiazin-4-yl)acetamide]	88.9476
COCc1ncc2c(n1)CC1CCC2N1C(=O)C(C)Cl (stereo not drawn) [7-M20, 2-chloro-1-[5-(methoxymethyl)-4,6,12-triazatricyclo[7.2.1.0,2,7]dodeca-2,4,6-trien-12-yl]propan-1-one]	81.4142
Cc1cc(C(=O)CCl)c(C)n1-c1cc(Cl)cc(Cl)c1 [10-I04, 2-chloro-1-[1-(3,5-dichlorophenyl)-2,5-dimethyl-1H-pyrrol-3-yl]ethan-1-one]	87.746
N#CC(=Cc1ccc(OC(F)F)cc1)C(=O)N1CCCC1 [8-L22, 3-[4-(difluoromethoxy)phenyl]-2-(pyrrolidine-1-carbonyl)prop-2-enenitrile]	77.0224
O=C1C=CC(=O)N1CCc1ccc(F)cc1 [10-C21, 1-[2-(4-fluorophenyl)ethyl]-2,5-dihydro-1H-pyrrole-2,5-dione]	34.7555
CCOC=C(C#N)C(=O)N1CCN(S(=O)(=O)c2cc[nH]n2)CC1 [9-D06, 3-ethoxy-2-[4-(1H-pyrazole-3-sulfonyl)piperazine-1-carbonyl]prop-2-enenitrile]	86.1319
CN(Cc1ccccc1)S(=O)(=O)c1ccc(NC(=O)CCl)cc1 [5-K08, N-{4-[benzyl(methyl)sulfamoyl]phenyl}-2-chloroacetamide]	97.1735
O=C1CCCc2cc(C(=O)CCl)ccc2N1 [10-M20, 7-(2-chloroacetyl)-2,3,4,5-tetrahydro-1H-1-benzazepin-2-one]	94.6035
O=C(CCl)Nc1ccc(SC(F)F)cc1 [4-B10, 2-chloro-N-{4-[(difluoromethyl)sulfanyl]phenyl}acetamide]	104.205
CC(Cl)C(=O)Nc1cc(C(F)(F)F)ccc1Cl (stereo not drawn) [4-N15, 2-chloro-N-[2-chloro-5-(trifluoromethyl)phenyl]propanamide]	99.8922

SMILES	% of control remaining [%]
CSc1cccc(-n2c(C)cc(C(=O)CCl)c2C)c1 [10-J16, 2-chloro-1-{2,5-dimethyl-1-[3-(methylsulfanyl)phenyl]-1H-pyrrol-3-yl}ethan-1-one]	105.825
O=C(CCl)c1ccc2c(c1)CCN(C(=O)C(F)(F)F)C2 [10-E09, 1-[6-(2-chloroacetyl)-1,2,3,4-tetrahydroisoquinolin-2-yl]-2,2,2-trifluoroethan-1-one]	98.6558
O=C(CCl)NCCc1cccc2c1Oc1ccccc1O2 [7-J18, 2-chloro-N-[2-(oxanthren-1-yl)ethyl]acetamide]	77.317
C[C@@H](NC(=O)CCl)c1ccccc1 [6-O20, 2-chloro-N-[(1R)-1-phenylethyl]acetamide]	94.0373
CCc1ccc(C(=O)CCl)cc1 [10-F18, 2-chloro-1-(4-ethylphenyl)ethan-1-one]	26.1835
O=C(CCl)Cc1c(F)cccc1F [10-O15, 1-chloro-3-(2,6-difluorophenyl)propan-2-one]	99.7467
O=C(CCl)Nc1nnc(-c2ccccc2Cl)s1 [6-K17, 2-chloro-N-[5-(2-chlorophenyl)-1,3,4-thiadiazol-2-yl]acetamide]	95.8574
N#CC(=Cc1ccc(C#N)cc1)C(=O)N1CCCC1 [9-P21, 4-[2-cyano-2-(pyrrolidine-1-carbonyl)eth-1-en-1-yl]benzonitrile]	93.8817
O=C(CCl)Nc1c(Cl)cc(Cl)cc1Cl [5-B16, 2-chloro-N-(2,4,6-trichlorophenyl)acetamide]	98.3503
Cc1cc(C(=O)C(C)Cl)c(C)n1-c1ccc(OC(F)F)cc1 (stereo not shown) [10-E10, 2-chloro-1-{1-[4-(difluoromethoxy)phenyl]-2,5-dimethyl-1H-pyrrol-3-yl}propan-1-one]	97.7206
COc1cc(Cl)c(C)cc1N1C(=O)C=CC1=O [10-B15, 1-(4-chloro-2-methoxy-5-methylphenyl)-2,5-dihydro-1H-pyrrole-2,5-dione]	23.534
Cn1c(=O)oc2cc(C(=O)CCl)ccc21 [10-F07, 6-(2-chloroacetyl)-3-methyl-2,3-dihydro-1,3-benzoxazol-2-one]	44.886
N#Cc1ccc(OC2CN(C(=O)CCl)C2)cc1 [5-K07, 4-{[1-(2-chloroacetyl)azetidin-3-yl]oxy}benzonitrile]	141.893
N#CC(=Cc1cc2ccccc2o1)C(=O)NCc1ccco1 [9-O08, 3-(1-benzofuran-2-yl)-2-cyano-N-[(furan-2-yl)methyl]prop-2-enamide]	80.4215
O=C(CCl)NCCC1=CCCCC1 [4-H05, 2-chloro-N-[2-(cyclohex-1-en-1-yl)ethyl]acetamide]	111.451
NC(=O)COc1ccc(C(=O)CCl)cc1 [10-M07, 2-[4-(2-chloroacetyl)phenoxy]acetamide]	49.25
C=CC(=O)N1CCOCC1c1cc(F)cc(F)c1 (stereo not shown) [2-O16, 1-[3-(3,5-difluorophenyl)morpholin-4-yl]prop-2-en-1-one]	92.203
N#CC(=Cc1cc2c(cc1[N+](=O)[O-])OCO2)C(=O)NC1CCCCC1 [8-F22, 2-cyano-N-cyclohexyl-3-(6-nitro-1,3-dioxaindan-5-yl)prop-2-enamide]	83.6846
O=S(=O)(CC=C(Cl)Cl)N1CCSSCC1 [10-P19, 5-(3,3-dichloroprop-2-ene-1-sulfonyl)-1,2,5-dithiazepane]	92.5774
C=CC(=O)NCC1CNC(=O)c2ccccc21 (stereo not drawn) [2-F17, N-[(1-oxo-1,2,3,4-tetrahydroisoquinolin-4-yl)methyl]prop-2-enamide]	90.0415
O=C(CCl)Cc1cccc(Cl)c1 [10-E17, 1-chloro-3-(3-chlorophenyl)propan-2-one]	7.481
Cc1ccc(-n2c(C)cc(C(=O)CCl)c2C)cc1F [10-C06, 2-chloro-1-[1-(3-fluoro-4-methylphenyl)-2,5-dimethyl-1H-pyrrol-3-yl]ethan-1-one]	94.9153
C=CC(=O)N1CCN(S(=O)(=O)Cc2ccon2)CC1 [1-J07, 1-{4-[(1,2-oxazol-3-yl)methanesulfonyl]piperazin-1-yl}prop-2-en-1-one]	89.2377
CSc1ccccc1NC(=O)CCl [4-E11, 2-chloro-N-[2-(methylsulfanyl)phenyl]acetamide]	92.3011
